Data as given in PubChem BioAssay (NCI).
About 83,000 compounds went through this panel and 20% of them were active in at least one assay; those are over-represented in the sample as a whole.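 The endpoint reported here, percent growth, reads 100 for growth as untreated, 0 for no net growth and -100 for all cells dead.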 Values without a mark were called inactive. Active and inactive are the calls of the source. The calls were made as follows: active = growth percent below 10; inactive = the rest.

What was measured:
Assay in all cases: NCI-60 one-dose screen, 48 h (100 = growth as untreated, 0 = no growth, -100 = all killed)
Conditions in all cases: 10 µM unless noted
NCI-H23 lung = test system: NCI-H23 lung
NCI-H226 lung = test system: NCI-H226 lung
NCI-H322M lung = test system: NCI-H322M lung
HOP-62 NSCLC = test system: HOP-62 NSCLC
NCI-H460 lung = test system: NCI-H460 lung
HOP-92 NSCLC = test system: HOP-92 NSCLC
NCI-H522 lung = test system: NCI-H522 lung
A549/ATCC NSCLC = test system: A549/ATCC NSCLC
786-0 renal = test system: 786-0 renal
COLO 205 colon = test system: COLO 205 colon

Compound	growth (NCI-H23 lung)	growth (NCI-H226 lung)	growth (NCI-H322M lung)	growth (HOP-62 NSCLC)	growth (NCI-H460 lung)	growth (HOP-92 NSCLC)	growth (NCI-H522 lung)	growth (A549/ATCC NSCLC)	growth (786-0 renal)	growth (COLO 205 colon)
CNC(=O)c1cc(Oc2ccc(NC(=O)c3[nH]c(SC)nc3-c3ccc(F)cc3)cc2)ccn1	75.4%	81.7%	85.4%	95%	72.6%	70.6%	68%	72.2%	78.1%	7.33% (active)
Clc1ccc2c(c1)-n1cccc1C(c1ccc3ccccc3c1)=NC2	74.4%	146%	122%	101%	96.7%	89.6%	41.3%	121%	88.7%	102%
CCOc1c(C#N)c2c(N)ncnc2n1C1OC(CO)C(O)C1O (stereo not given)	50.6%	71.8%	76.6%	76.6%	0.566% (active)	50.1%	-22.4% (active)	8.54% (active)	76.1%	8.97% (active)
CC(=O)N(C)c1ccc(Nc2cc(C)[nH]c3ccc4ncnc4c23)cc1	50.4%	54.8%	77%	54.3%	22.4%	-2.3% (active)	22.1%	67.2%	55.8%	53.3%
CC[C@H](Nc1nc(N)nc(C2CC2)c1C#N)c1nc2cccc(NCc3ccc(C(=O)NO)cc3)c2c(=O)n1-c1ccccc1	-14.8% (active)	-21.9% (active)	21.3%	5.11% (active)	-15.1% (active)	-14% (active)	-29.6% (active)	-30.6% (active)	-9.68% (active)	-17.8% (active)
CC(C)N=C1CCCC1C(=S)SSC(=S)C1CCCC1=NC(C)C (stereo not given)	75.5%	90.6%	86.7%	24.5%	47.5%	103%	8.07% (active)	71.1%	91.4%	88.8%
CC(=O)N[C@@H](CCC(N)=O)C(=O)O	92.6%	87.9%	111%	102%	105%	61.3%	103%	88.2%	82.6%	124%
CC(C)(C)c1ccc(Cn2c(-c3nonc3N)nc3ccccc32)cc1	70.7%	83.4%	83%	82.1%	86%	64.3%	49.3%	68.4%	80.4%	67.2%
O=c1cc(-c2ccc3c(c2)OCCO3)oc2cc(Cl)ccc12	61%	-12.9% (active)	-6.58% (active)	1.84% (active)	-57.9% (active)	-8.2% (active)	-12.7% (active)	11.2%	-42.8% (active)	40.7%
F	41.1% [6.87 mM]	90.6% [6.87 mM]	46.4% [6.87 mM]	10.7% [6.87 mM]	45.1% [6.87 mM]	-5.03% [6.87 mM] (active)	56.8% [6.87 mM]	18% [6.87 mM]	-1.01% [6.87 mM] (active)	40.3% [6.87 mM]
Nc1nc2ccc([C@@H]3Nc4ccc5[nH]ncc5c4[C@H]4[C@H]5CCC(C5)[C@H]43)cc2s1	23.2%	24.2%	-13% (active)	12.2%	-26.8% (active)	74.7%	-65.7% (active)	25.8%	43.9%	6.12% (active)
CN1CCN(Cc2ccc(NC(=O)c3cncc(C#Cc4ccc(N)nc4)c3)cc2C(F)(F)F)CC1	17.4%	-47.3% (active)	25.9%	8.59% (active)	6.66% (active)	-25.5% (active)	23.1%	16.2%	21.6%	-20.4% (active)
O=C(CSc1ccc(Cl)cc1)Nc1ccc(-c2nc3ccccc3s2)c(Cl)c1	20.9%	77.4%	87.7%	75.3%	41.5%	6.61% (active)	28.2%	48.8%	48.9%	76.2%
NNC(=O)Cc1ccccc1	93.2%	78.2%	74.2%	92.2%	94.7%	-17.8% (active)	77.6%	86.3%	92.1%	112%
